# Source: PubChem BioAssay
# TEAD-YAP block = TEAD-YAP interaction inhibition. HEK-TIYL cells, TEAD-Gal4/YAP UAS-luciferase luminescence. inhibition, % at 9.12 µM. 640,000 compounds, 1.4% hits; in the data active = inhibition above about 32%;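 note: 0% = median of test compound wells and 100% = reference inhibitor wells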
# FBW7 activator = human FBW7 E3 ligase activation, primary screen; Q969H0; AlphaScreen FBW7–phospho-cyclin E peptide binding, activator screen; normalized activity (activation), % at 26.1 µM; 650,000 compounds, 0.13% hits; in the data active = normalized activity above about 1.9%;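 note: purified mutant Fbw7 with reduced substrate affinity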
# MITF inh = human MITF inhibition, primary screen | O75030 | AlphaScreen MITF homodimerization, bead proximity signal | inhibition, % at 2.6 µM | 650,000 compounds, 0.91% hits | AID 1259374; in the data active = inhibition above about 50%;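 note: 0% = vehicle wells with protein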
# GPR151 ag = activates the human receptor GPR151; AID 1508602; PathHunter beta-arrestin GPR151 cells, luminescence; 650,000 compounds, 1% hits; activation, % at 11.2 µM; Q8TDV0; in the data active = activation above about 4.9%;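 note: 0% = median of compound wells and 100% = cells with positive control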
# Target sequence (Q8TDV0 whole entry, looked up): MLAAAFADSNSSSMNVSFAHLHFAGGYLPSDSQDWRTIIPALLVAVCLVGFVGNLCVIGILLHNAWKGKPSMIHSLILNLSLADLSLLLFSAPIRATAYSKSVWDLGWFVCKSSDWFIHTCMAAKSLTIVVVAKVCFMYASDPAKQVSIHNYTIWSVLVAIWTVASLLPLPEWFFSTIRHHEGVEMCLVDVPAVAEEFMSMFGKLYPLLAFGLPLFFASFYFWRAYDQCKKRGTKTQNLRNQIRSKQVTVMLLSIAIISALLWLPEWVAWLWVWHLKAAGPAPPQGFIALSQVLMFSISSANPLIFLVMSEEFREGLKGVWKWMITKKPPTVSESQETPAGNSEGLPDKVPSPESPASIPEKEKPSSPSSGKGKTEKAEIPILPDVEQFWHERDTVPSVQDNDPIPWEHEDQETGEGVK
# GPR151 conf act = human GPR151 activation, confirmation screen; shares compounds with GPR151 ag; GPR151 PathHunter beta-arrestin cells, luminescence, 90 min; % of EA-reagent control over plate median; activation, % at 11.2 µM; 6,700 tested, under 10 active;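 active = mean percent activation across replicates above the confirmation screen cutoff of 4.91%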
# GPR119 ag = GPR119 activation, counter-screen for GPR151 activators; shares compounds with GPR151 ag; GPR119 PathHunter beta-arrestin cells, luminescence, 90 min; 0 = compound-well median, 100 = enzyme-acceptor control; activation, % at 11.2 µM; 6,700 compounds, 0.3% hits;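 active = mean percent activation in the counterscreen above 29.09%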;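 note: counterscreen on off-target GPR119 to flag nonselective hits from the GPR151 activator screen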
# Starred values were filed as active, the others as inactive; x = no result given; ! = a repeat was not active. Shown are actives, neighbours in structure and some others; about 3.4% of the full set was active somewhere.
SMILES,TEAD-YAP block,FBW7 activator,MITF inh,GPR151 ag,GPR151 conf act,GPR119 ag
CC(=O)NC(NC(=O)c1ccc(Cl)cc1)C(Cl)Cl (configuration not stated),11,1,12,6.9*,0,8
Cc1c(/C=C(\C#N)c2ccccn2)cc(C#N)n1C,2,0,-10,1,x,x
Cc1cccc(C2=N/C(=C/c3ccc([N+](=O)[O-])cc3)C(=O)N2c2cc(Cl)ccc2C)c1,5,0,-1,0,x,x
CCCN(CCC)S(=O)(=O)c1ccc(NS(=O)(=O)c2ccc(F)cc2)cc1,6,0,3,6.1*,0,-14
CN1CCN(/N=C(\NO)c2nonc2N)CC1,-25,0,-18,13*!,0,-1
COc1cc(NC(=O)CSc2nnnn2-c2ccc(OC)c(OC)c2)cc(OC)c1,3,0,1,5.0*,0,1
Cc1ccnc(NS(=O)(=O)c2ccc([N+](=O)[O-])cc2)n1,-21,0,-3,7.5*,0,-13
CCc1nnc2nc(-c3ccc(NC(=O)CCc4c(C)noc4C)cc3)cn2c1CC,1,0,9,0,x,x
O=C(Cc1ccc2c(c1)OCO2)Nc1cc(Nc2ccccc2C2=NCCN2)c(Cl)cn1,10,0,9,0,x,x
O=C(c1ccc(OCCN2CCCCC2)cc1)c1c(-c2ccc(O)cc2)sc2cc(O)ccc12,-12,0,-11,5.0*!,-1,-10
CCCNC(=O)C1CCN(C(=O)N2CC(C)Oc3ccc(Cl)cc32)CC1 (configuration not stated),6,0,-3,11*,0,-4
N#Cc1c(C(F)(F)F)cc(-c2cccs2)nc1SC1CC(=O)N(c2ccccc2)C1=O (configuration not stated),0,1,-3,5.1*,0,7
O=C(Nc1cccc(N=Cc2cc([N+](=O)[O-])cc([N+](=O)[O-])c2O)c1)c1ccco1,-2,0,13,0,x,x
CSCC(=O)N1CCCC(C(=O)Nc2ccc(-c3cccc(F)c3)cc2)C1 (configuration not stated),-38,0,-6,5.6*,1,5
N#C/C(=C\c1ccc(Cl)cc1Cl)C(=O)Nc1ccc(S(N)(=O)=O)cc1,2,0,7,0,x,x
CCc1nc(SCc2cccnc2)c2c(=O)n(C)c(=O)n(C)c2n1,6,0,4,8.2*,0,4
S=c1nc2c(n[nH]1)c1ccccc1n2CCc1ccccc1,4,0,7,6.5*,2,7
COc1ccc(C(=O)Nc2cccc(C(=O)N3CCCC3)c2)cc1,-2,0,10,39*,2,7
O=C(c1nc2sccn2c1CN1CCCC(c2nc3ccccc3o2)C1)N1CCCC1 (configuration not stated),5,0,-3,-1,x,x
N#CC1=C(N)Oc2c(ccc3cccnc23)C1c1ccccc1Cl (configuration not stated),17,-1,3,-2,x,x
COc1ccc(C(CC(=O)c2ccccc2)C(C#N)C#N)cc1 (configuration not stated),-66,0,-4,1,x,x
CC1=C(C(=O)OC2CCCCC2)C(c2ccc(C(C)C)cc2)n2nnnc2N1 (configuration not stated),13,0,-1,2,x,x
NC(=O)C1CCN(Cc2cccc(Cl)c2)CC1,7,0,40,5.1*,1,6
COc1cc2nc(Nc3ccncc3)nc(Nc3ccc(N4CCOCC4)cc3)c2cc1OC,-7,0,18,6.6*,0,-2
COc1ccc(Cl)cc1NC(=O)CN(C)S(=O)(=O)c1ccc(Br)cc1,1,0,10,0,x,x
SMILES,TEAD-YAP block,FBW7 activator,MITF inh,GPR151 ag,GPR151 conf act,GPR119 ag
COc1cc(OC)cc(C(=O)NCc2ccc(S(N)(=O)=O)cc2)c1,6,0,21,-2,x,x
Cc1nc(NC2=NCN(Cc3cccnc3)CN2)nc2ccccc12,4,0,13,7.7*,0,3
COc1cc(C(=O)Nc2ccc(O)cc2C)cc(OC)c1OC,-1,0,12,-1,x,x
COCCn1c(=N)c(C(=O)NCc2ccco2)cc2c(=O)n3ccccc3nc21,-13,0,6,7.3*,0,-8
O=C1CCCN1CCn1cnc2c(Nc3ccc4c(c3)OCO4)nc(N3CCN(Cc4ccc5c(c4)OCO5)CC3)nc21,8,0,8,5.1*,0,-7
CCC1=NN2C(=N)/C(=C/c3ccc(OCCOc4ccc(C)cc4)c(OC)c3)C(=O)N=C2S1,-6,0,-1,1,x,x
COc1cc(NC(=O)Nc2nnc(N3CCCCC3)s2)cc(OC)c1,-2,0,-4,5.3*,-1,-14
COc1ccccc1C(=O)NC(C)C1COc2ccccc2O1 (configuration not stated),17,0,10,0,x,x
Cc1ccc2c(c1)OCC(c1nc3ccc(-c4ccncc4)cc3[nH]1)O2 (configuration not stated),-7,0,10,5.1*,0,-2
COc1ccc(-c2cnc(NCCc3c[nH]c4ccccc34)nc2)cc1,-11,0,0,5.2*,0,-8
O=C1COc2cc(S(=O)(=O)Nc3ccc(F)cc3)ccc2N1,-6,0,7,6.7*,1,0
CCc1ccccc1N(CC(=O)Nc1ccc(F)c(F)c1)S(C)(=O)=O,-11,0,1,6.7*,0,-9
COc1ccc(C/C(N)=N/OC(=O)Cc2ccccc2)cc1,-7,0,0,-1,x,x
Cn1ncc2c(NCc3ccc(Cl)cc3Cl)ncnc21,-8,0,2,0,x,x
CC(C)CCn1c(=O)c2cccnc2n(Cc2cccc(F)c2)c1=O,-8,0,-8,12*,-1,-4
Cc1nc(SC(C(=O)NC(N)=O)C(C)C)c2c3c(sc2n1)CCC3 (configuration not stated),-3,0,1,1,x,x
O=C(NC1CCOC1)c1cc(COc2ccc3ncccc3c2)on1 (configuration not stated),19,0,-3,5.2*,0,-13
CCOC(=O)C1CCCN(C(=O)c2cc(S(=O)(=O)N3CCOCC3)cn2C)C1 (configuration not stated),-1,0,5,9.2*,0,3
c1ccc(-c2nc(NC3CC3)cc(-c3ccncc3)n2)nc1,32,-1,16,0,x,x
CC(=O)c1oc2ccccc2c1NC(=O)CN1CCCCC1,-5,0,6,5.6*,1,-9
NC(=O)C1CCN(C(=O)/C=C/c2ccc([N+](=O)[O-])cc2)CC1,-4,0,20,4,x,x
COc1ccc(NC(=O)C2CCC(Cn3c(=S)[nH]c4ccccc4c3=O)CC2)cc1 (configuration not stated),-11,0,-6,7.0*,0,-11
C=CCN1C2=NCCCN2c2ccccc21,6,0,1,-1,x,x
CN1CCN(c2c(F)cc3c(=O)c(C(=O)O)cn(CCF)c3c2F)CC1,3,0,17,6.3*!,0,3
COCCNc1oc2c(c1-c1ccccc1[N+](=O)[O-])c(=O)oc1c(C)cccc12,1,0,8,-2,x,x
